D2 ag-1: Beta-Arrestin HTS for Positive Allosteric Modulators of the Human D2 Dopamine Receptor: Agonists; D(2) dopamine receptor (Homo sapiens), P14416; DiscoveRx PathHunter D2 beta-arrestin, luminescence, 90 min; 100% = 57 uM dopamine signal; activation, % (test concentration not listed); 360,000 compounds, 0.084% hits; AID 624465, 2012; in the data active = activation above about 40%; inconclusive = between about 15% and that limit
Target sequence (P14416 whole entry, looked up): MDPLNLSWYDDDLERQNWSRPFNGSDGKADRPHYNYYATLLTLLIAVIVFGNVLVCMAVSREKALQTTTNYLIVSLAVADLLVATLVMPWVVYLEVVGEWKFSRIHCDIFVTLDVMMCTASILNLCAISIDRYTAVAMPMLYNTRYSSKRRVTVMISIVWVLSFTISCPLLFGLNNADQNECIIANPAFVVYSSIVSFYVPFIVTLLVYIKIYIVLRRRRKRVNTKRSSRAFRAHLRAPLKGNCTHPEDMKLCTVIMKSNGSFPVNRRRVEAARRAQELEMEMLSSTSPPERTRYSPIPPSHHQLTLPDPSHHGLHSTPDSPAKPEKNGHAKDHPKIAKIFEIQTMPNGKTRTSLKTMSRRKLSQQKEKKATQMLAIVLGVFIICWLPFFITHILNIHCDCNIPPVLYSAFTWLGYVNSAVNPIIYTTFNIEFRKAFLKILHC
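Agonist mode: compounds alone added to overnight-plated D2 PathHunter cells for 90 min at 37 C, with 57 uM final dopamine (EC100) defining full response. Beta-arrestin recruitment detected by chemiluminescent reagent, read after 1 h at ambient temperature.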
D2 PAM-1: HTS Assay for Positive Allosteric Modulators of the Human D2 Dopamine Receptor: Primary Screen for Potentiators | D(2) dopamine receptor (Homo sapiens), P14416 | HEK293 T-REx D2, calcium flux, EC20 dopamine potentiation | potentiation, % at 10 µM | 340,000 compounds, 0.34% hits | AID 485347, 2010;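 active = potentiation over 3 SD above the plate norm, cut at about 30% in these data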; also: 0% is about no effect
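Using a no-wash calcium dye in inducible, force-coupled HEK293 Trex cells expressing D2, we tracked fluorescence each second for 180 s after compound, then for 180 s after EC20 dopamine to detect augmented signalling.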
D2 PAM-2: Beta-Arrestin HTS for Positive Allosteric Modulators of the Human D2 Dopamine Receptor: Potentiators. 360,000 compounds, 0.23% hits. DiscoveRx D2 beta-arrestin cells, luminescence, 90 min; 100% = 57 uM dopamine signal. D(2) dopamine receptor (Homo sapiens), P14416. AID 624464, 2012. potentiation, % (concentration not given with the values); in the data active = potentiation above about 50%; inconclusive = mostly about 30% to 49%
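PathHunter beta-arrestin assay in DiscoveRx D2 cells. Compounds were added with an EC20 of dopamine (50 nM final) for 90 min at 37 deg C. Luminescence was read 1 h after detection reagent, with 57 uM dopamine as the EC100 control.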
D2 antag: HTS Assay for Allosteric Antagonists of the Human D2 Dopamine Receptor: Primary Screen for Antagonists. D(2) dopamine receptor (Homo sapiens), P14416. HEK293 TREx D2 cells, calcium flux, dopamine EC80. inhibition, % at 10 µM. 340,000 compounds, 2% hits. AID 485344, 2010; in the data active = inhibition above about 30%; inactive = below that, where a call was filed; also: 0% is about no effect
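Cells plated overnight at 30 C with tetracycline; no-wash calcium dye, 30–90 min RT; 10 s baseline; compound pinned; 180 s read; EC80 dopamine added; another 180 s read.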
D2 ag-2: HTS Assay for Allosteric Agonists of the Human D2 Dopamine Receptor: Primary Screen for Agonists | D(2) dopamine receptor (Homo sapiens), P14416 | HEK293 T-REx D2 cells, calcium flux agonist mode | activation, % at 2 µM | 340,000 compounds, 0.53% hits | AID 485358, 2010;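 active = activation over 3 SD above normal in the single-dose calcium agonist read, cut at about 30% in these data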; also: 0% is about no effect
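Tetracycline-induced HEK293 Trex cells with D2 receptor force-coupled to calcium signaling, plated overnight at 30 C and loaded with no-wash calcium dye. Calcium flux read kinetically for 180 s after compound addition; responses flag agonists.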
* marks the source's active call; other numbers are inactive results; ? = inconclusive; / = no result given. An excerpt weighted towards active compounds, which were near 2.4% of everything screened.

SMILES | D2 ag-1 | D2 PAM-1 | D2 PAM-2 | D2 antag | D2 ag-2
Cc1ccc(C(=O)NNC(=O)c2cc(OCC(F)(F)F)ccc2OCC(F)(F)F)cc1 | -4.6 | 1.6 | -15.1 | 32.4* | /
Cc1ccc(C(=O)OC2CCOC2=O)cc1NC(=O)c1ccco1 (configuration not stated) | -0.5 | -9.6 | 2.2 | 35.4* | 1.3
Cc1ccc(-c2ccc([C@H]3[C@H]4C=CC[C@@H](C)[C@@H]4C(=O)N3Cc3ccccc3)c(F)c2)cc1 | -5.9 | -4.2 | -9.3 | 33.2* | 1.0
COc1ccc(-c2nc(CN3CCN(c4ccccc4OC)CC3)c(C)o2)cc1 | -8.0 | -27.6 | -7.5 | 98.5* | 0.4
CS(=O)(=O)c1ccc2nc(NC(=O)CN3CCN(Cc4ccccc4)CC3)sc2c1 | -1.1 | -2.6 | -15.0 | 44.5* | 0.4
COc1ccccc1C(=O)NCCC(=O)N(C)CC(=O)Nc1c(Cl)cccc1Cl | 0.8 | 4.9 | -9.5 | -7.9 | 1.7
CCOC(=O)CC1C(=O)NCCN1c1nc2ccc(C)cn2c(=O)c1/C=C1\SC(=S)N(CC(C)C)C1=O (configuration not stated) | -4.1 | -11.7 | -4.1 | 14.2 | 104.2*
c1ccc(-c2cn(-c3ccccc3)c3[n+]2CCS3)cc1 | -2.2 | 8.3 | -9.4 | 3.8 | -0.6
CCC(=O)N1c2ccccc2CC1C(=O)NCCCN1CCN(c2ccccc2)CC1 (configuration not stated) | / | -37.3 | / | / | /
C=CCN(CC=C)Cc1cc(=O)oc2cc(C)c(Cl)cc12 | -3.6 | / | -3.3 | / | /
CCN(CC)CCOc1c(C)cccc1Cl | 1.4 | -21.2 | -2.0 | 62.0* | -0.2
CCN(CC(=O)Nc1cc(Cl)ccc1C)C(=O)COc1cccc2c1OC(C)(C)C2 | -2.8 | -21.9 | -30.0 | 43.2* | 0.6
O=C(OCc1cc(=O)n2ccsc2n1)C1(c2ccccc2)CC1 | 0.6 | / | -0.2 | / | /
CCn1c(CC(=O)Nc2ccccc2Cl)nnc1SCC(=O)NC1CCCC1 | -5.3 | -2.5 | -8.5 | 34.2* | 0.4
COC(=O)c1c(C)[nH]c(C(=O)C(C)Sc2nnc(-c3cc(OC)c(OC)c(OC)c3)o2)c1C (configuration not stated) | -1.3 | 4.9 | -9.0 | 32.1* | -1.4
CCOC(=O)c1ccccc1NC(=O)CSc1cc(C)[nH]c(=O)n1 | / | -0.5 | / | / | 0.3
CC1(C)CC(=O)C=C(C#CC2(O)CCCCC2)C1 | -5.6 | / | 1.6 | / | /
O=C(Cn1nc([N+](=O)[O-])nc1Br)NC(c1ccccc1)c1ccccc1 | 4.8 | 5.3 | 58.0* | 6.5 | -1.4
CCn1cc(-c2nnnn2-c2ccc(Cl)cc2)c(=O)c2ccccc21 | 1.4 | 37.8* | 4.8 | -13.1 | 0.1
C/C=C(\C)C(=O)Nc1cccc(C2=NOC3(C2)C[C@H](C(N)=O)N(C(=O)c2cc([N+](=O)[O-])cc([N+](=O)[O-])c2)C3)c1 (some centres not stated) | 12.1 | -5.9 | 71.1* | 13.6 | 0.3
Cc1csc2nc(CSc3nc4ccccc4o3)c(Br)n12 | -1.3 | 36.3* | 8.7 | -4.3 | 0.3
CCOC(=O)C1(C)CCN1C(=O)c1ccc(C)cc1 (configuration not stated) | 2.8 | / | -1.3 | / | /
COc1ccc(NC(=O)c2cn(-c3ccccc3)nc2-c2ccncc2)cc1 | 5.6 | -20.6 | -9.3 | 68.4* | -1.0
O=C(COc1ccc(S(=O)(=O)N2CCCC2)cc1Cl)NCc1ccccn1 | -0.7 | -4.8 | -1.6 | -11.1 | 0.1
CCCNC(=O)C1(C)CCN(C(=O)c2ccc(C)c(F)c2)C1 (configuration not stated) | -1.7 | / | -5.7 | / | /
SMILES | D2 ag-1 | D2 PAM-1 | D2 PAM-2 | D2 antag | D2 ag-2
COc1ccccc1-c1nn(-c2ccccc2)cc1C(=O)NCC(c1ccco1)N1CCCC1 (configuration not stated) | -2.6 | -27.1 | -4.4 | 40.4* | 0.3
O=C(CSc1ncnc2nc[nH]c12)c1ccc([N+](=O)[O-])cc1 | 13.5 | 2.7 | 55.6* | -0.6 | -0.8
Cc1cn2c(=O)c(C(=O)N3CCN(c4ccccc4F)CC3)cnc2s1 | -2.2 | 5.1 | 4.7 | 13.4 | 0.6
COc1ccc(/C=C2\OC(=S)N(C)C2=O)cc1 | -1.2 | -7.7 | -2.4 | -6.3 | -0.9
COc1ccc(-n2c(=S)[nH]c3c(sc(=S)n3-c3ccccc3)c2=O)c(OC)c1 | -5.7 | 37.0* | -29.6 | -3.2 | 0.1
COc1cccc(Oc2nc(-c3ccccc3O)nc3ccccc23)c1 | -3.3 | -5.6 | 5.1 | 43.1* | -0.6
CC(C)N(Cc1nc(-c2ccccc2)no1)C(=O)c1ccc2c(c1)OCO2 | 1.2 | 3.7 | -7.9 | 31.4* | -2.6
COC(=O)C1CSC2c3ccccc3C(=O)N12 (configuration not stated) | -4.3 | / | -10.1 | / | /
CC(C)C(=O)NC(=S)Nc1ccc(S(=O)(=O)NC2CCCCC2)cc1 | 3.3 | 15.9 | 7.8 | -8.5 | 1.3
Cc1ccc(C(=O)O/N=C(\N)c2cccnc2)cc1[N+](=O)[O-] | 7.3 | -3.2 | 66.2* | -4.8 | -0.4
CN(C(=O)c1ccccc1C(=O)OCC(=O)c1ccccc1)c1ccccc1 | 2.0 | / | 2.0 | / | /
CC1CCCN(CCCNC(=O)c2cn(C)c3ccc(S(=O)(=O)N(C)C4CCCCC4)cc3c2=O)C1 (configuration not stated) | -1.2 | -14.5 | -17.2 | 36.5* | 0.4
CC(NC(=O)CN1C(=O)NC2(CCc3ccccc32)C1=O)c1ccc2c(c1)OCCO2 (configuration not stated) | 6.5 | 0.8 | -1.4 | 16.6 | 0.2
CC(C)Cc1nnc(NS(=O)(=O)Cc2ccccc2)s1 | 0.3 | 6.2 | 0.1 | 32.0* | -0.4
COc1cccc(OC)c1OCCOCCN1CCN(C)CC1 | 0.1 | -25.1 | -22.7 | 68.4* | 2.1
CCCN1C(=O)/C(=C/c2c(N3CCNC(=O)C3CC(=O)OC)nc3c(C)cccn3c2=O)SC1=S (configuration not stated) | / | -11.5 | / | 42.7* | 55.1*
CCOC1=C2CN(S(=O)(=O)c3ccc(C)cc3)[C@@H](c3cccs3)C[C@H]2[C@H]2C(=O)N(c3ccccc3)C(=O)[C@H]2C1 | -4.7 | / | -5.2 | / | /
COc1ccc2c(c1)c1nc3ccccc3nc1n2CCn1c(=O)oc2ccccc21 | -3.0 | -0.8 | -7.7 | 33.6* | 0.3
CN(C)/C=C/C(=O)c1ccc2noc(-c3cccc(F)c3)c2c1 | 46.2* | -1.7 | -3.9 | -11.3 | -0.3

Screening results from PubChem BioAssay.
